We go through twelve compounds from PubChem BioAssay (EPA / NIEHS).

The structures appear in SMILES notation. Where “and” joins values, the source holds several entries; their conditions need not be identical. Equal entries are not always repeated. Records with an inconclusive call do not appear. Where a structure was tested more than once in an assay, its records may differ in their call. Calls of active or inactive are those of the source. Rule for the calls, unless noted: active = hit-call score of the fitted dose curve at least 0.9, where 1 is the maximum; inactive = score below 0.9.

The term AC50 denotes the concentration giving half of the maximal activity seen.

For assay [1], the target named is human RAR-related Orphan Receptor gamma (RORg), RORC (gene 6097) (UniProt P51449). The assay is described as follows: ATG_RORg_TRANS: Attagene TRANS-FACTORIAL HepG2 Assay for human RAR-related Orphan Receptor gamma (RORg) (AID 2283011; active = hit-call score of the fitted dose curve at least 0.9, where 1 is the maximum). The method, boiled down:
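Reporter transcripts from a transfected RORg-GAL4 chimera in HepG2 cells were quantified 24 h after dosing by RT-PCR, 6-FAM labelling, HpaI digestion and capillary electrophoresis; increases over DMSO baseline were fitted.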

The target of assay [2] is human Thyroid Receptor alpha (THRa1), THRA (gene 7067) (UniProt P10827). The assay is described as follows: ATG_THRa1_TRANS: Attagene TRANS-FACTORIAL HepG2 Assay for human Thyroid Receptor alpha (THRa1) (AID 2283014; active = hit-call score of the fitted dose curve at least 0.9, where 1 is the maximum). The gist of the method: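 Transcripts from GAL4-UAS-driven reporters, measured after 24 h compound exposure by RT-PCR plus capillary electrophoresis of 6-FAM-labeled fragments, were fitted for gain of signal relative to DMSO. Cells: transiently transfected HepG2 expressing NR-Gal4 chimeras.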
Chain of human Thyroid Receptor alpha (THRa1), THRA (gene 7067) (P10827 whole entry, looked up, the tested form may be a part): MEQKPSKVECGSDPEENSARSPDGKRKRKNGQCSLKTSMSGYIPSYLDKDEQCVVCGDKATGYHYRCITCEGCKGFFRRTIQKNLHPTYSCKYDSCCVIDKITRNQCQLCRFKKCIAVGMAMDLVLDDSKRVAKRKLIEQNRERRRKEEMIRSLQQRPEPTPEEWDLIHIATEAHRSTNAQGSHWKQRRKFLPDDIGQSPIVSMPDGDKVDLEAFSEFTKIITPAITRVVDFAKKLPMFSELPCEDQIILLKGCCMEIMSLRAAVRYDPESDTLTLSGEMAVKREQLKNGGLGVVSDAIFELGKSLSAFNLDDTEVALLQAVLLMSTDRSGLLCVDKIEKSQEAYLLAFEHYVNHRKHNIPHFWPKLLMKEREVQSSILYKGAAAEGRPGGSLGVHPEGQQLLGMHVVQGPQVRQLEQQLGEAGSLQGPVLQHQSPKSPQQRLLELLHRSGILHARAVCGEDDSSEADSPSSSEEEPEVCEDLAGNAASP

Read-out in assay [3]: E-selectin (Homo sapiens) (UniProt P16581)
The assay is described as follows: BSK_3C_Eselectin: BioMAP Diversity Plus: 3C Assay for Eselectin Biomarker Activity (AID 2283015).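 For outcome: cell surface E-selectin protein quantified by ELISA 24 h after dosing.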 The settings on record: primary human endothelial cells (HUVEC); actives raise or lower the signal. The method, boiled down:
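E-selectin ELISA readout, fitted bidirectionally relative to DMSO, taken 24 h post-dosing in HUVEC cultures of the 3C system. Overt cytotoxicity tracked with sulforhodamine B staining of parallel wells.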

Read-out in assay [4]: Interleukin-1 alpha (IL1a), IL1A (gene 3552)
The assay is described as follows: BSK_BE3C_IL1a: BioMAP Diversity Plus: BE3C Assay for Interleukin-1 alpha (IL1a) Biomarker Activity (AID 2283016). Conditions: primary human bronchial epithelial cells; actives raise or lower the signal. The gist of the method:
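Signal from IL-1a ELISA, taken 24 h after chemical dosing of human bronchial epithelial cells, is compared with DMSO as baseline using bidirectional curve fitting.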

Read-out in assay [5]: Monocyte Chemoattractant Protein-1 (MCP1), CCL2 (gene 6347)
The assay is described as follows: BSK_3C_MCP1: BioMAP Diversity Plus: 3C Assay for Monocyte Chemoattractant Protein-1 (MCP1) Biomarker Activity (AID 2283017). Conditions: primary human endothelial cells (HUVEC); actives raise or lower the signal. The gist of the method: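 MCP-1 was measured by ELISA 24 h after dosing in primary HUVEC 3C cultures and fitted in both directions relative to DMSO; cytotoxicity was checked by SRB total-protein staining in parallel wells.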

Read-out in assay [6]: Monocyte Chemoattractant Protein-1 (MCP1), CCL2 (gene 6347)
The assay is described as follows: BSK_4H_MCP1: BioMAP Diversity Plus: 4H Assay for Monocyte Chemoattractant Protein-1 (MCP1) Biomarker Activity (AID 2283018). Conditions: primary human endothelial cells (HUVEC); actives raise or lower the signal. The gist of the method: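 Endothelial cells from umbilical vein were treated with test chemical, then after 24 h MCP-1 levels were quantified by ELISA; endpoint values came from bidirectional fitting with DMSO as baseline of activity.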

Read-out in assay [7]: Human Leukocyte Antigen - DR isotype (HLADR), HLA-DRA (gene 3122)
The assay is described as follows: BSK_3C_HLADR: BioMAP Diversity Plus: 3C Assay for Human Leukocyte Antigen - DR isotype (HLADR) Biomarker Activity (AID 2283019). The settings on record: primary human endothelial cells (HUVEC); actives raise or lower the signal. The gist of the method: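 Bidirectional fitting against DMSO was applied to the HLA-DR ELISA signal from human umbilical vein endothelial cells, 24 h post-dose. Cytotoxicity came from parallel SRB total-protein staining; 3C proliferation was counted by SRB at 48 h.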

Read-out in assay [8]: Interleukin-8 (IL8), CXCL8 (gene 3576)
The assay is described as follows: BSK_3C_IL8: BioMAP Diversity Plus: 3C Assay for Interleukin-8 (IL8) Biomarker Activity (AID 2283020). Conditions: primary human endothelial cells (HUVEC); actives raise or lower the signal. The gist of the method:
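Endothelial primary cells of human umbilical vein origin are dosed with chemical; after 24 h the IL-8 biomarker is measured by ELISA, and concentration–response is fitted in both directions versus DMSO.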

In assay [9] the target is human Vitamin D Receptor (VDR), VDR (gene 7421) (UniProt P11473). The assay is described as follows: ATG_VDR_TRANS: Attagene TRANS-FACTORIAL HepG2 Assay for human Vitamin D Receptor (VDR) (AID 2283022; active = hit-call score of the fitted dose curve at least 0.9, where 1 is the maximum). The gist of the method:
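Transactivation by an exogenous VDR-Gal4 chimera in transiently transfected HepG2 cells was measured as reporter transcript level 24 hours after chemical treatment. RT-PCR products were analysed by capillary electrophoresis and fitted in the positive direction relative to DMSO.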

Assay [10] is described as follows: BSK_3C_SRB: Viability Assessment in the BioMAP Diversity Plus: 3C Assay (AID 2283023).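 Note: fitted both ways against DMSO so a hit may be signal rise or drop.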 Conditions: primary human endothelial cells (HUVEC). The gist of the method:
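Cytotoxicity readout in parallel HUVEC 3C cultures: after 24 h compound exposure, cells fixed with 10% TCA, stained with 0.1% SRB and read at 560 nm. Gain or loss relative to DMSO fitted.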

Read-out in assay [11]: Matrix Metallopeptidase 1 (MMP1), MMP1 (gene 4312)
The assay is described as follows: BSK_BE3C_MMP1: BioMAP Diversity Plus: BE3C Assay for Matrix Metallopeptidase 1 (MMP1) Biomarker Activity (AID 2283024). The settings on record: primary human bronchial epithelial cells; actives raise or lower the signal. The method, boiled down: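 MMP1 signal, measured by ELISA after a 24 h chemical exposure of human primary bronchial epithelial cells, is analysed with bidirectional fitting using DMSO as negative control.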

Assay [12] can be described thus: BSK_4H_SRB: Viability Assessment in the BioMAP Diversity Plus: 4H Assay (AID 2283027).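 Note: cells exposed to compound for 24 h before staining; curves fitted both ways versus DMSO so AC50 may be loss or gain.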 The settings on record: primary human endothelial cells (HUVEC). The gist of the method:
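Cytotoxicity read-out in primary human endothelial cells: after 24 h compound exposure, cells were TCA-fixed (10%), stained with 0.1% SRB and absorbance taken at 560 nm. Values fitted in both directions relative to DMSO.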

The nature of assay [13]: BSK_BE3C_SRB: Viability Assessment in the BioMAP Diversity Plus: BE3C Assay (AID 2283028).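 For AC50: fitted both ways so AC50 may mark signal gain or loss versus DMSO.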 Conditions: primary human bronchial epithelial cells. The method, boiled down:
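Cytotoxicity read-out: SRB (0.1%) staining of TCA-fixed (10%) human lung bronchial epithelial cells, absorbance 560 nm, 24 h post-dosing. Curves fitted both directions relative to DMSO.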

Read-out in assay [14]: Thrombomodulin, THBD (gene 7056)
The assay is described as follows: BSK_3C_Thrombomodulin: BioMAP Diversity Plus: 3C Assay for Thrombomodulin Biomarker Activity (AID 2283029). The settings on record: primary human endothelial cells (HUVEC); actives raise or lower the signal. The method, boiled down:
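Endothelial cells from umbilical vein are dosed with test chemical and incubated 24 h. Thrombomodulin is then quantified by ELISA, with DMSO serving as negative control and activity baseline.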

Read-out in assay [15]: Urokinase-type plasminogen activator receptor (uPAR), PLAUR (gene 5329)
The assay is described as follows: BSK_4H_uPAR: BioMAP Diversity Plus: 4H Assay for Urokinase-type plasminogen activator receptor (uPAR) Biomarker Activity (AID 2283030). The settings on record: primary human endothelial cells (HUVEC); actives raise or lower the signal. The method, boiled down:
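uPAR level read by ELISA on HUVEC cultures (BioMAP 4H) 24 h post-dosing, analyzed for gain or loss relative to DMSO. Parallel SRB staining assessed overt cytotoxicity.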

Read-out in assay [16]: Monokine induced gamma interferon (MIG), CXCL9 (gene 4283)
The assay is described as follows: BSK_3C_MIG: BioMAP Diversity Plus: 3C Assay for Monokine induced gamma interferon (MIG) Biomarker Activity (AID 2283021). Conditions: primary human endothelial cells (HUVEC); actives raise or lower the signal. The gist of the method: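 Endothelial primary cells (human umbilical vein) are dosed with test chemical in the 3C system. MIG levels are measured by ELISA at 24 h and fitted in both directions relative to DMSO.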

A short description of assay [17]: BSK_3C_Vis: BioMAP Diversity Plus: 3C Assay for Morphology Visualization (AID 2283025).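 Note: fitted both ways so gain or loss versus DMSO counts.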 The settings on record: primary human endothelial cells (HUVEC). The method, boiled down: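 Morphology read by light microscopy serves as a background control for the multiplexed 3C assay in human umbilical vein endothelial cells, taken 24 h after dosing, with DMSO as the negative control and bidirectional curve fitting.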

Read-out in assay [18]: Pselectin, SELP (gene 6403)
The assay is described as follows: BSK_4H_Pselectin: BioMAP Diversity Plus: 4H Assay for Pselectin Biomarker Activity (AID 2283026). Conditions: primary human endothelial cells (HUVEC); actives raise or lower the signal. The method, boiled down:
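Endothelial primary cells (human umbilical vein) are dosed, incubated 24 h, and assayed for surface P-selectin by ELISA; responses in either direction are fitted relative to the DMSO negative control.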

The target in assay [19] is Retinoic acid receptor RXR-alpha (Homo sapiens) (UniProt P19793). The assay is described as follows: ATG_RXRa_TRANS: Attagene TRANS-FACTORIAL HepG2 Assay for human Retinoid X Receptor alpha (RXRa) (AID 2283012; active = hit-call score of the fitted dose curve at least 0.9, where 1 is the maximum). The gist of the method: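 Measures exogenous chimeric NR-GAL4 activity in transfected HepG2 liver cells after 24 h of dosing. Induced reporter mRNA was detected by RT-PCR with capillary electrophoresis, and gain of signal was analysed against DMSO.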
Chain of Retinoic acid receptor RXR-alpha (Homo sapiens) (P19793 whole entry, looked up, the tested form may be a part): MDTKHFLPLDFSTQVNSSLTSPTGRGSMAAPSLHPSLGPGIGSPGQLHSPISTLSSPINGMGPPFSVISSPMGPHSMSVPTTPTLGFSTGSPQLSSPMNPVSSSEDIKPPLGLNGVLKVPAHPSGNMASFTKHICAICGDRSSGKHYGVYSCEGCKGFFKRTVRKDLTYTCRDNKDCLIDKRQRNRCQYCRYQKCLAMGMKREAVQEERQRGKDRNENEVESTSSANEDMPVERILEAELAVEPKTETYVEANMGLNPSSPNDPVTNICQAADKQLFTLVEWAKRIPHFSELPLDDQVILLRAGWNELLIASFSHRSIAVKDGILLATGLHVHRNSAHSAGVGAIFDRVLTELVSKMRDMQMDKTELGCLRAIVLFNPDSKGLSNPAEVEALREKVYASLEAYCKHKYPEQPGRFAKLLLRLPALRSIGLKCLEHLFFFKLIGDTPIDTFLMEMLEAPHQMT

The target of assay [20] is human Retinoid X Receptor beta (RXRb), RXRB (gene 6257) (UniProt P28702). The assay is described as follows: ATG_RXRb_TRANS: Attagene TRANS-FACTORIAL HepG2 Assay for human Retinoid X Receptor beta (RXRb) (AID 2283013; active = hit-call score of the fitted dose curve at least 0.9, where 1 is the maximum). The gist of the method:
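Chimeric receptor-Gal4 activity was assessed in transiently transfected human HepG2 cells after 24 h exposure. Transcripts from GAL4-UAS reporters were quantified by fluorescent RT-PCR and capillary electrophoresis, with DMSO as negative control and baseline.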

Chain of human Vitamin D Receptor (VDR), VDR (gene 7421) (P11473 whole entry, looked up, the tested form may be a part): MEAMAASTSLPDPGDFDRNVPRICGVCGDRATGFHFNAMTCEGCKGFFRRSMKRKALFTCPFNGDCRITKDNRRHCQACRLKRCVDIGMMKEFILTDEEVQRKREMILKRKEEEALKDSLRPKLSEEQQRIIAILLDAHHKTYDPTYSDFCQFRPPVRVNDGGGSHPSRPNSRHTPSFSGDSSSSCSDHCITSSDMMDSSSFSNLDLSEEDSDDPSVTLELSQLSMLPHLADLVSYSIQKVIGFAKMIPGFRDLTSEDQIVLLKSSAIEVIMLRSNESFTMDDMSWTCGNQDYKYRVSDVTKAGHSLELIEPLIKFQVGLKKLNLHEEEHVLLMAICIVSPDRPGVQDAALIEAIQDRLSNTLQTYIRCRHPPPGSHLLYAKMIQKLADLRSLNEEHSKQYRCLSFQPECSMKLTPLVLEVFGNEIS
Chain of human RAR-related Orphan Receptor gamma (RORg), RORC (gene 6097) (P51449 whole entry, looked up, the tested form may be a part): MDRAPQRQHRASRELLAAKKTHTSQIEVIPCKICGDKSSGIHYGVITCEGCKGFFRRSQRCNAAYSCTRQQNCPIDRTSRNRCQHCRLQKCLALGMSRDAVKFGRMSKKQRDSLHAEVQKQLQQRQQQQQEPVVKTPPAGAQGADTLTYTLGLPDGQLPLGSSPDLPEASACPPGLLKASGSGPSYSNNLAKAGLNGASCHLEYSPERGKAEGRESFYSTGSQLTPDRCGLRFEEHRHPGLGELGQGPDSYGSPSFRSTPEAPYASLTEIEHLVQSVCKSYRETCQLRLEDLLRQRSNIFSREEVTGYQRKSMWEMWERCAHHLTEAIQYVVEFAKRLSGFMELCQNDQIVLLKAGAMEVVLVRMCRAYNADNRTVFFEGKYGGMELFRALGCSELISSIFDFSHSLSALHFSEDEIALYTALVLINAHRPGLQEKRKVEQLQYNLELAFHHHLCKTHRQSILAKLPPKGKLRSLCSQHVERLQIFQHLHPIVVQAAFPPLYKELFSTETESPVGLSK
Chain of human Retinoid X Receptor beta (RXRb), RXRB (gene 6257) (P28702 whole entry, looked up, the tested form may be a part): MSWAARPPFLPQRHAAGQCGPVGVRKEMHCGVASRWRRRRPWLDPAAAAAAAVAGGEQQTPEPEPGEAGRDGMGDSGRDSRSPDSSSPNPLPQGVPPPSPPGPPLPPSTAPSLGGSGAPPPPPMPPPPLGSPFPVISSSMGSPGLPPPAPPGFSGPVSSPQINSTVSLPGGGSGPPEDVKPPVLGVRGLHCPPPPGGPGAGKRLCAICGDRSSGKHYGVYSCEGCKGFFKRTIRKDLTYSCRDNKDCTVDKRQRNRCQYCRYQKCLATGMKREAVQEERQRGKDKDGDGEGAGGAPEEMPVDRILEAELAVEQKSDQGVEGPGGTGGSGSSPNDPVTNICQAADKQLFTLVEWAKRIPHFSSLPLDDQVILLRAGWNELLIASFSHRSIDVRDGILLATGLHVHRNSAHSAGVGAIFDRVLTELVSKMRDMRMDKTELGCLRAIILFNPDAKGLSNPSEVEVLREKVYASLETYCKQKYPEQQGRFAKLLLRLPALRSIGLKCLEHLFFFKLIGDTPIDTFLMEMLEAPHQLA
Chain of E-selectin (Homo sapiens) (P16581 whole entry, looked up): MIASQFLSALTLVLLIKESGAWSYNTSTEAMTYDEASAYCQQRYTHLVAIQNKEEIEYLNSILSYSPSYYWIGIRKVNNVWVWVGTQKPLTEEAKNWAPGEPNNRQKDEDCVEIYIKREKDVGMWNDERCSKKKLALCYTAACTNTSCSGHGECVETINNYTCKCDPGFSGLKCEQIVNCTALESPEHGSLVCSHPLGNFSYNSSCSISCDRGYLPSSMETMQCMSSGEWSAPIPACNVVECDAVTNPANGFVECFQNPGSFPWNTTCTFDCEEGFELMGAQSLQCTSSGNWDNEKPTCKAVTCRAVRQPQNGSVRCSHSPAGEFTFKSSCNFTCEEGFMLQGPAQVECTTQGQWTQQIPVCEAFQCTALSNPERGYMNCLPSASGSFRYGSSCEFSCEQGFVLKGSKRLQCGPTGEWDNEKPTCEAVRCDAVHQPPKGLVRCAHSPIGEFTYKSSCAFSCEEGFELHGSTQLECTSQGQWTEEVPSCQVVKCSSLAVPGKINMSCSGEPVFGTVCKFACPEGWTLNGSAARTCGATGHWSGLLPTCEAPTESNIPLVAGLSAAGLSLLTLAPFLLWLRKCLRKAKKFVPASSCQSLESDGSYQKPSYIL

With `Oc1c(Cl)cc(Cl)cc1Sc1cc(Cl)cc(Cl)c1O`, the compound was called inactive in [1], in assay [2], in assay [9], in [11] and in [14]. The AC50 in assay [3] is 31.1 µM (active) and 29.8 µM (active); in assay [4], 7.68 µM (active) and 8.04 µM (active); in assay [5] it was 36.2 µM (active) and 35.9 µM (active); in assay [6], 9.13 µM (active) and 5.86 µM (active); in assay [7] it was 15.5 µM (active) and 22.3 µM (active); in assay [8], 36 µM (active) and 35.2 µM (active). Moreover, the AC50 in assay [10] is 15.7 µM (active) and 13.3 µM (active); in assay [12], 23.9 µM (active) and 23.7 µM (active); in assay [13] it was 5.25 µM (active) and 5.18 µM (active); in assay [14], 11.1 µM (active); in assay [15], 20 µM (active) and 9.97 µM (active).

As to `O=C(c1ccccc1)c1ccccc1`, the compound was classed as inactive in assay [1], in assay [3], in assay [4], in assay [5], in [6] and in [8]. In addition, the result in [16], in assay [9], in assay [10], in assay [11], in [17] and in assay [18] was inactive. Besides, the result in [13], in assay [14] and in assay [15] was inactive.

As to `CCCCCCCCCCCC(=O)NCCCN(C)C`, in assay [19], the result was inactive.

As to `O=C(F)C(F)(F)C(F)(F)C(F)(F)C(F)F`, the result in assay [19] was inactive.

For `O=C(O)CN(CCCN(CC(=O)O)CC(=O)O)CC(=O)O`, the result in assay [1] and in [2] was inactive.

For `C/C=C/C(=O)C1=C(C)CCCC1(C)C`, the compound was classed as inactive in [19], in assay [20] and in assay [2].

Consider `O=C(O)c1cccc(C(=O)O)n1`, for which the outcome in [19] and in assay [20] was inactive.

Take `c1ccc2c(c1)CCC2`: the compound was classed as inactive in [19].

For `CCOC=C(C(=O)OCC)C(=O)OCC`, the compound was called inactive in assay [19].

For the compound `CC(C)(C)c1ccc(CCC=O)cc1`, the compound was called inactive in assay [1] and in [9]. For the same compound, the AC50 in [20] was 41.2 µM (active).

For `O=C(c1cc(O)c(O)c(O)c1)c1ccc(O)c(O)c1O`, the outcome in assay [1], in [2] and in assay [9] was inactive.

As to `O=C(O)C(=O)O`, the call in assay [19] and in [20] was inactive.
